Screening results deposited in PubChem by Johns Hopkins Ion Channel Center.
CHT inh = inhibitors of human choline transporter CHT | High affinity choline transporter 1 (Homo sapiens), Q9GZV3 | CHT-expressing cells, membrane potential dye, choline response; stronger effect = lower value | B-score at 10 µM | 310,000 tested, 0.86% active | AID 488975, 2010;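 active = B-score over 3 SD under the library average, and starting fluorescence ratio not unusually high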;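 also: choline stimulus applied at its EC90 after an EC20 pre-addition; B-score computed on integrated fluorescence ratio after choline addition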
Target sequence (Q9GZV3 whole entry, looked up): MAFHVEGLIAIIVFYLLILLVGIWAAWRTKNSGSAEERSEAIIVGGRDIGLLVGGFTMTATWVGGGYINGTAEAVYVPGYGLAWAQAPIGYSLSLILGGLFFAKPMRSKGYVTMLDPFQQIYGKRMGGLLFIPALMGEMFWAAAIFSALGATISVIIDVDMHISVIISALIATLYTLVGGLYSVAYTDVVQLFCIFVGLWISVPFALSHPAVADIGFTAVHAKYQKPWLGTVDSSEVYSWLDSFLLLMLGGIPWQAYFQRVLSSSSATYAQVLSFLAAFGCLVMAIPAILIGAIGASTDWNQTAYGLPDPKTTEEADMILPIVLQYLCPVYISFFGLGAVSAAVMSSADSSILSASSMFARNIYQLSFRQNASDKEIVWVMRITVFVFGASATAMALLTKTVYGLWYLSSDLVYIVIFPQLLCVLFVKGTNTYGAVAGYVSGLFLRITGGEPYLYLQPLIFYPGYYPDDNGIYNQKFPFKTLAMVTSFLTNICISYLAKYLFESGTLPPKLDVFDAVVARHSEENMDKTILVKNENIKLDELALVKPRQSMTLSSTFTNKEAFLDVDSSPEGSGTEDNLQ
TMEM16A act = TMEM16A chloride channel activators or potentiators, primary screen, cell-based, HTS; Anoctamin-1 (Mus musculus), Q8BHY3; 340,000 tested, 0.3% active; B-score at 10 µM; HEK293 TMEM16A/YFP-H148Q/I152L, iodide quench fluorescence; stronger effect = lower value;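 active = fluorescence-ratio B-score plate-corrected deviation score at least 3 library SD below zero, with starting fluorescence score within 5 deviations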;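 also: channel opened by trigger with iodide after compound preincubation; score built on the fluorescence ratio of max minus min over baseline; more negative score means more quench and so TMEM16A activation or potentiation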
CHT PAM = CHT positive allosteric modulators, primary screen, cell-based, membrane potential dye, choline EC20. AID 488977, 2010. B-score at 10 µM. 310,000 tested, 0.49% active. High affinity choline transporter 1 (Homo sapiens), Q9GZV3. CHT-expressing cells; stronger effect = higher value; LV-AA mutant CHT in HEK293 cells;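 active = initial fluorescence not abnormally high and integrated response B-score, plate-corrected, over 3 SD above library mean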
ANO1 block = TMEM16A chloride channel inhibitors, primary screen, cell-based, HTS. Anoctamin-1 (Mus musculus), Q8BHY3. HEK293 TMEM16A/YFP iodide influx fluorescence, ionomycin. normalized B-score (activity score, 25-100; higher = stronger inhibition) at 10 µM. 310,000 tested, 1.2% active;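 active = ratio plate-corrected score three or more library SD toward inhibition, starting fluorescence score within five deviations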;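 also: score derived from kinetic fluorescence span divided by baseline fluorescence per well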
CHT inh conf = CHT inhibitors, confirmation, cell-based, membrane potential dye, duplicate; shares compounds with CHT inh; CHT-expressing cells, choline membrane potential dye; LV-to-AA substituted CHT, HEK293 cells; CHT activity remaining % of control (stronger effect = lower value), % at 10 µM; 2,400 tested, 70% active; AID 493221, 2011;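 active = choline transporter activity left, mean of duplicates at 10 µM, below buffer-only control mean minus 3 SD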;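 also: depolarization triggered by choline at its EC90 following an EC20 pre-addition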
HEK293 CHT ctr = membrane potential effects in parental HEK293, counter-screen for CHT inhibitor project, cell-based, membrane potential dye | shares compounds with CHT inh | 2,400 tested, 4% active | choline response; active = decrease or increase beyond buffer ±3SD | membrane potential ratio readout (active if shifted either direction beyond buffer ±3SD; no single direction) at 10 µM;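 also: parental cells lack the transporter so any hit is non-specific; ratio is peak minus trough fluorescence over baseline after EC90 choline challenge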
Hits are given with their value; i = inactive; nt = no result shown. Compounds with a hit are over-represented: about 2.3% of the library has one in this group of screens.

SMILES | CHT inh | TMEM16A act | CHT PAM | ANO1 block | CHT inh conf | HEK293 CHT ctr
O=C(COC(=O)c1ccccc1Oc1ccccc1)NCc1ccco1 | -5.43 | i | i | i | i | i
CCCOc1ccc(C(C)=O)cc1CC(C(=O)OCC)C(=O)OCC | -5 | i | i | i | i | i
CN1CCC(N(C)C(=S)NCCc2ccccc2)CC1 | -7.3 | i | i | i | i | i
Cc1cc2c(ncn2Cc2ccccc2)c([N+](=O)[O-])c1C | -5.3 | i | i | i | 51% | i
O=C(Nn1c(O)c(C=C2N=c3ccccc3=N2)sc1=S)c1ccc(Cl)cc1 | i | i | i | i | nt | nt
N#CC(C#N)=C(Nc1ccc(F)cc1)SCc1cccc(F)c1 | -5.8 | i | i | 25 | 65% | i
CC(C)CNS(=O)(=O)c1ccc(CCC(=O)N2CCN(Cc3ccc4c(c3)OCO4)CC2)cc1 | -5.55 | i | i | 100 | 61.8% | i
N=c1n(CCN2CCCCC2)c2ccccc2n1CC(=O)c1ccc(Cl)c(Cl)c1 | -5.4 | i | i | i | i | i
Cc1ccc(SCC(=O)NC(=O)c2ccccc2Br)c(C)c1 | nt | i | nt | nt | nt | nt
Cc1nn(-c2ccccc2)c(C)c1C(=O)OC(C)C(=O)NC1CCCCC1C (configuration not stated) | nt | i | nt | nt | nt | nt
Cc1ccccc1-c1nnc(SCC(=O)NC2CCS(=O)(=O)C2)n1C (configuration not stated) | nt | i | nt | nt | nt | nt
N#Cc1ccc(C(=O)OCCCc2cc3ccccc3c(=O)o2)cc1 | nt | i | nt | nt | nt | nt
CC1CCCCC1NC(=O)Cn1nc(-c2ccccc2)ccc1=O (configuration not stated) | -5.4 | i | i | i | 64% | i
CCCn1c(SCC(=O)N2CCCCC2)nc2c1c(=O)n(C)c(=O)n2C | i | i | i | i | nt | nt
O=C(NNc1ccc([N+](=O)[O-])cc1)c1ccco1 | i | i | i | i | nt | nt
CCCCCc1ccc(OCCC[n+]2ccccc2)c(CCCCC)c1 | -15.4 | i | i | i | -5.5% | i
Cc1ccc(OCC(=O)c2ccc3c(c2)CCCC3)cc1C | i | i | i | i | nt | nt
CCOC(=O)c1cc(C(=O)NC(C)c2ccccc2)c(=O)[nH]c1C (configuration not stated) | -12 | i | i | i | 26% | i
O=C(N/N=C/c1ccc(O)c([N+](=O)[O-])c1)C1CC1(c1ccccc1)c1ccccc1 (configuration not stated) | -9.3 | i | i | i | i | i
COc1cccc(-c2cc(-c3cccnc3)nc(N)c2C#N)c1 | -7.3 | i | i | i | i | i
O=C(OCc1nc2ccsc2c(=O)[nH]1)c1ccc(Cl)s1 | -11.4 | i | i | i | 5.9% | i
Nc1c(Br)cc2c(c1Br)C(O)c1ccccc1-2 (configuration not stated) | nt | i | nt | nt | nt | nt
CC1CCCN(C(=S)NCCc2ccccc2)C1 (configuration not stated) | i | i | i | i | nt | nt
Cc1ccc(CNc2ccc3nnc(-c4ccccc4)n3n2)cc1 | i | i | i | i | nt | nt
C=CCn1c(SCc2ccccc2C#N)nnc1-c1ccccc1O | -6.3 | i | i | i | i | i
SMILES | CHT inh | TMEM16A act | CHT PAM | ANO1 block | CHT inh conf | HEK293 CHT ctr
Cc1cccc2c(C(=O)O)c3cccc(C)c3nc12 | i | i | i | i | nt | nt
CC1CCN(Cc2cc(=O)oc3cc4c(cc23)CCCC4)CC1 | i | i | i | i | nt | nt
COc1ccc(/C(O)=C/C(=O)C(=O)NNC(=O)c2ccccc2)cc1 | i | i | i | i | nt | nt
COc1ccc(C(CNC(=O)C(CCSC)NC(=O)c2ccccc2Cl)N2CCCCC2)cc1 (configuration not stated) | nt | i | nt | nt | nt | nt
C=Cn1cc[n+](CC(=O)c2ccc(Br)cc2)c1 | -6.8 | i | i | i | 30% | i
C=Cn1cc[n+](CC(=O)c2ccc(Cl)cc2)c1 | -6.7 | i | i | i | 48% | i
Fc1ccccc1COc1ccc(Br)cc1CNCc1ccncc1 | -5.5 | i | i | i | 70% | i
CCOc1ccc(NS(=O)(=O)c2ccc(C(=O)NC3CCC(O)CC3)cc2)cc1 (configuration not stated) | i | i | i | i | nt | nt
O=C(c1cccc(-c2nnc(-c3ccccc3)o2)c1)N1CCCCC1 | -6.3 | i | i | i | i | i
O=C(CCCN1CCOCC1)c1ccc2c(c1)OCCO2 | i | i | i | i | nt | nt
CCc1ccccc1NC(=O)CN1C(=O)c2ccccc2S1(=O)=O | i | i | i | i | nt | nt
COc1ccnc(N2CCN(c3ccccc3)CC2)c1C#N | -8.3 | i | i | i | i | i
CCN(C1CCCCC1)S(=O)(=O)c1cc(C)ccc1OC | i | i | i | i | nt | nt
COc1ccc(C2=NN(c3ccc(C(=O)O)cc3)C(c3ccc(OC)c(OC)c3)C2)cc1 (configuration not stated) | -5.29 | i | i | i | 62.5% | i
CCCc1cc(C(=O)Nc2ccccc2SC)no1 | i | i | i | i | nt | nt
CCN1CCN(c2ncnc3scc(-c4ccc(C)cc4)c23)CC1 | -9.9 | i | i | i | 22% | i
CCc1ccc2c(c1)C1(NN=C(c3ccc(C)cc3)S1)C(=O)N2 (configuration not stated) | -5.87 | i | i | i | 66.8% | i
COc1ccccc1OCc1ccc(C(=O)NCc2cccnc2)o1 | i | i | i | i | nt | nt
CC(C)c1ccc(S(=O)(=O)N2CCC(C(=O)NCC3(N(C)C)CCCCC3)CC2)cc1 | -6.05 | i | i | i | 21.9% | i
Cc1ccc(NC(=S)NNC(=O)c2ccccc2O)c(C)c1 | -8.2 | i | i | 100 | i | i
Cc1ccc(S(=O)(=O)NNC(=O)c2sc3nc(C)cc(C)c3c2-n2cccc2)cc1 | -5 | i | i | i | i | i
O=S(=O)(c1ccc(Br)cc1)N1CCCc2ccccc21 | i | i | i | i | nt | nt
CCOc1ccc(C2NC(=O)c3sc(=S)n(-c4ccccc4)c3N2)cc1 (configuration not stated) | -4.9 | i | i | i | i | i
